Assay outcomes deposited in PubChem BioAssay by National Center for Advancing Translational Sciences (NCATS).
Pf growth 96h: P. falciparum growth inhibition at 96 hour, primary screen for plastid delayed-death inhibitors; P. falciparum luciferase reporter growth, 96 h; Potency, µM (doses to about 28.7 µM), for inactives: at the highest dose activity change, negative = inhibition, hits mostly inhibitors; 320,000 tested, 6.9% active
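Luminescence readout: decreased luciferase signal marks inhibited growth of reporter-expressing P. falciparum in infected red cells (2% hematocrit, 0.05% parasitemia final), exposed to compound two generations (96 h, 37 C, 5% CO2).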
AMA1-RON2 inh: AMA1-RON2 (P. falciparum) interaction inhibition | AlphaScreen AMA1-biotinylated RON2 peptide binding | Potency, µM (series often up to 58.2 µM), without a hit: top-dose activity change, negative = inhibition, actives largely listed as inhibitors | 360,000 tested, 0.2% active;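 note: 0% = vehicle wells and -100% = peptide control; nearly all actives have a fitted effect of over 45% in size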
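AMA1 (3D7) with his tag at 25 nM final met compounds first, then biotinylated RON2 peptide at 25 nM; detection used donor plus acceptor beads, 10 µg/mL apiece, read by AlphaScreen after 30 min at room temperature.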
HCV inh: HCV inhibition; Huh7.5.1 HCVcc-Cre infection, luciferase reporter, 44 h; AID 651820; Potency, µM (titrated, usually from 41.8 µM), without a hit: at the top dose activity change, negative = inhibition, usual class: inhibitors; 340,000 tested, 3.4% active
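Infectious HCV cell culture screen: compound-treated cells (1,000/well, pre-plated 4 h) are infected with HCVcc-Cre at roughly 0.5 moi and grown 44 h. Infection is quantified by luciferase signal after 15 min substrate incubation at room temperature.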
AmpC no deterg: inhibitors of E. coli AmpC beta-lactamase without detergent; 330,000 tested, 0.52% active; AID 485341; Potency, µM (series often up to 57.1 µM), inactives show at the top dose activity change, negative = inhibition, most hits filed as inhibitors; AmpC nitrocefin hydrolysis, absorbance 480 nm, 0.0001% Triton; P00811;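 note: plate controls were no compound for no effect and no enzyme for full effect; nearly all actives have a fitted effect of over 20% in size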
Target sequence (P00811 whole entry, looked up): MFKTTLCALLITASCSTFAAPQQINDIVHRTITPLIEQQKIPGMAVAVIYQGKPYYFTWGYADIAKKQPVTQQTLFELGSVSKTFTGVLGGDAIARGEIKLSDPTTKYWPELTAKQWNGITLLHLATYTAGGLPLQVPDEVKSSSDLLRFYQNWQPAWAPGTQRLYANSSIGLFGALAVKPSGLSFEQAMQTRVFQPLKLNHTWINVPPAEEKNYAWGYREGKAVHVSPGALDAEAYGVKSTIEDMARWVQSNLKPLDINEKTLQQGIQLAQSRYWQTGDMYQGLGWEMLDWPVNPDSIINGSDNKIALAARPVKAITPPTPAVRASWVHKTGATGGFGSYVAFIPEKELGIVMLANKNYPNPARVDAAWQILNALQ
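AmpC (5.3 nM in the dispensed reagent) in 20 mM phosphate pH 7.0 with 0.01% (detergent screen) or 0.0001% Triton X-100 was preincubated with compounds for 15 min at room temperature. Nitrocefin was then added from an 800 uM solution, and hydrolysis was followed at 480 nm.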
AmpC detergent: blocks E. coli AmpC beta-lactamase in detergent assay | P00811 | Potency, µM (top dose mostly 114 µM), for the others: at the top dose activity change, negative = inhibition, hits mostly inhibitors | AmpC hydrolysis of nitrocefin, absorbance 480 nm, 0.01% Triton | 370,000 tested, 0.041% active;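 note: 0% = no-compound wells and -100% = no-enzyme wells; nearly all actives have a fitted effect of over 25% in size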
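AmpC (5.3 nM in the dispensed reagent) in 20 mM phosphate pH 7.0 with 0.01% (detergent screen) or 0.0001% Triton X-100 was preincubated with compounds for 15 min at room temperature. Nitrocefin was then added from an 800 uM solution, and hydrolysis was followed at 480 nm.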
Pf growth 48h: inhibits P. falciparum growth in the first generation, 48 h. P. falciparum luciferase growth in erythrocytes, 48 h. Potency, µM (titrated, usually from 28.7 µM), inactives show at the top dose activity change, negative = inhibition, most hits filed as inhibitors. 310,000 tested, 5.9% active
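Erythrocytes infected with P. falciparum carrying an integrated firefly luciferase reporter (2% hematocrit, 0.1% parasitemia final) were exposed to compounds in RPMI 1640 with 0.5% Albumax at 37 C, 5% CO2. Growth inhibition was scored as reduced luminescence.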
An asterisk follows results filed as active; u = inconclusive; x = no result given. An excerpt weighted towards active compounds, which were near 11% of everything screened. Calls come from the whole dose curve; as a rule, active = well fitted curve in the direction sought with a large enough effect; inconclusive = small, poorly fitted or top-dose-only effect, or another doubt; inactive = no such curve, though single readings can be large; an effect the other way counts as inactive or inconclusive. Unless noted, % is set by controls: 0 for no effect and ±100 for the full control effect; potency is the fitted concentration of half-maximal effect.

SMILES	Pf growth 96h	AMA1-RON2 inh	HCV inh	AmpC no deterg	AmpC detergent	Pf growth 48h
Cc1ccc(C(=O)Nc2ccc(C)c(S(=O)(=O)Nc3ccccc3Cl)c2)s1	3.7%	-8.6%	10µM*	-21.2%	1.6%	-7.6%
Cc1cc(C)cc(NC(=O)c2ccc(NC3=NC4CS(=O)(=O)CC4S3)cc2)c1 (configuration not stated)	-12.3%	76.5%	12.8%	3.8%	u	-1.9%
COc1ccc(C)cc1NC(=O)c1ccc(=O)n(Cc2ccccc2)c1	x	x	x	x	-0.5%	x
COC(=O)c1ccc2c(c1)C(C)(C)C(/C=C/c1ccccc1O)=[N+]2C	u	u	7.94µM*	-36.6%	6.1%	u
Cc1ccc(-c2nn(-c3ccccc3)cc2C(=O)Nc2ccc(C)c(S(=O)(=O)N3CCOCC3)c2)cc1	u	-18.7%	-21.2%	25.9%	-6.6%	10.4µM*
O=C(CN1CCN(C(=O)c2ccccc2)CC1)Nc1cccc(S(=O)(=O)N2CCCC2)c1	u	16.6%	-11.0%	137.2%	u	u
COCCCn1c(=O)c2sccc2n2c(CCCC(=O)Nc3cccc(OC)c3)nnc12	x	x	x	x	-4.7%	x
c1ccc(OCCN2CCN(Cc3nc(-c4ccc5c(c4)OCO5)no3)CC2)cc1	14.7µM*	-2.7%	u	104.8%	9.8%	36.3%
COc1cc2c(cc1OC)CN(CC(=O)Nc1ccc(C)c(S(=O)(=O)N3CCOCC3)c1)CC2	11.7µM*	-6.8%	13.4%	139.5%	-2.3%	u
COc1ccccc1CC1CC(=O)N(c2ccccc2)C1=O (configuration not stated)	9.28µM*	2.6%	5.6%	-11.8%	u	-2.4%
COc1ccc(OC)c(NC(=O)c2cc3c(s2)-c2ccccc2SC3)c1	x	x	x	x	19.7%	x
Cc1c(C(=O)OC2CCCCC2)[nH]c2c1C(=O)CC(c1ccc(C(C)(C)C)cc1)C2 (configuration not stated)	x	x	x	x	10.7%	x
Cc1ccc(-c2nn(-c3ccccc3)cc2CNCc2ccccc2)cc1	-13.4%	u	11.2µM*	9.2%	-3.3%	u
Cc1ccc(C)c(Nc2nnc(-c3ccc(C)c(S(=O)(=O)N4CCN(C)CC4)c3)c3ccccc23)c1	x	x	x	x	-4.0%	x
COc1cc(C(=S)N2CCN(C(c3ccccc3)c3ccccc3)CC2)cc(OC)c1O	8.7%	-24.0%	11.2µM*	37.5%	-11.7%	u
O=C(Nc1ccccc1)c1cc2ccc3ccccc3c2s1	-8.3%	16.4%	11.2µM*	-29.9%	2.9%	-3.1%
CCn1c(C)c(C)c2cc(C(=O)NCCc3ccco3)ccc21	16.2%	-6.5%	15.8µM*	-45.1%	-4.7%	u
COc1cccc(CCNC(=O)c2c(O)nc3cc(C)ccn3c2=O)c1	x	x	x	x	-2.5%	x
CC1(C)Cc2c(c(N3CCCC3)nc3sc4c(N5CCNCC5)ncnc4c23)CO1	u	-7.7%	14.1µM*	-7.5%	-2.9%	u
CC1=NN(C(N)=S)C(=O)C1N=Nc1ccc(O)cc1 (configuration not stated)	22.7%	74.3%	u	-21.9%	3.6%	48.5%
CC(C)(C)NC(=S)N/N=C\c1ccc(-c2ccc([N+](=O)[O-])cc2)o1	3.7µM*	42.0%	-19.4%	u	3.3%	u
CCc1ccccc1NC(=O)Nc1ccc(F)cc1	u	10.0%	-8.5%	-24.9%	-6.1%	0.0%
Cc1oc2ncn(C)c(=O)c2c1C(=O)N1CCN(c2ccc(Cl)cc2)CC1	x	x	x	x	-0.9%	x
CCCCCCCNC1=CC(=O)CC(c2ccccc2)C1 (configuration not stated)	u	-9.3%	u	2.1%	-7.8%	9.28µM*
COc1cc2c(CCNC(C)=O)c[nH]c2cc1O	x	4.47µM*	7.4%	x	x	x
SMILES	Pf growth 96h	AMA1-RON2 inh	HCV inh	AmpC no deterg	AmpC detergent	Pf growth 48h
CCOC(=O)c1c(NC(=O)C(Sc2ccccc2)c2ccccc2)sc(C(=O)N(C)C)c1C (configuration not stated)	u	-21.4%	u	101.8%	-5.6%	3.29µM*
O=CN1CCN(C(=O)C(=O)c2cn(CC(=O)N3CCCCC3)c3ccccc23)CC1	8.5%	4.6%	5.3%	15.6%	0.9%	-14.0%
CC1CCc2c(sc3nc(C(C)(C)C)nc(N4CCN(C(=O)CCl)CC4)c23)C1 (configuration not stated)	6.57µM*	-2.7%	u	63.8%	u	-56.2%
Cc1cc(C)n(-c2c(C)[nH]c3ccccc23)n1	9.28µM*	-15.6%	-20.8%	-17.2%	-4.9%	u
CCOc1ccc(CCNC(=O)C2CCCN(c3nnc(C)c4c(C)n(-c5ccccc5)nc34)C2)cc1 (configuration not stated)	x	x	x	x	16.5%	x
CCOc1cc(C(=O)Nc2ccc3oc(-c4ccc(CC)cc4)nc3c2)cc(OCC)c1OCC	x	x	x	x	-6.8%	x
Cc1cccc(N2CCN(C(=O)Cn3cnc4sc(C)c(S(=O)(=O)N5CCN(c6ncccn6)CC5)c4c3=O)CC2C)c1 (configuration not stated)	x	x	x	x	22.0%	x
O=C(NC(=S)Nc1ccc(N2CCOCC2)cc1)c1ccc2c(c1)OCCO2	26.7%	17.6%	7.94µM*	-55.7%	u	17.1%
Cc1ccc(Cl)cc1N1CCN(C(=O)C2CCC(=O)N(C3CCCCCC3)C2)CC1 (configuration not stated)	u	0.0%	u	19.8%	-3.3%	11.7µM*
N#CCC(=O)Nc1ccc(C(=O)NCC2(N3CCOCC3)CCCCC2)cc1	10.4µM*	2.4%	3.8%	37.5%	6.3%	11.7µM*
CCc1cccc(-n2nnc(S(=O)(=O)c3ccc(OC)cc3)c2C)c1	x	x	x	x	19.0%	x
CCCCNC(=O)c1cnn2c(C)c(Cc3c(F)cccc3Cl)c(C)nc12	x	x	x	x	7.7%	x
CCC(C)(C)n1nnnc1C(c1ccc2ncccc2c1)N1CCN2CCCC2C1 (configuration not stated)	142.1%	-10.1%	0.9%	-2.6%	-0.4%	10.4µM*
C=C1SC(Nc2c(C)cc(C)cc2C)=NC12CCCCC2	u	-9.8%	-64.7%	-38.8%	-1.0%	1.65µM*
O=C(c1ccc(Cl)c(S(=O)(=O)N2CCCCCC2)c1)N1CCCCC1	6.3%	7.1%	-11.7%	65.7%	4.4%	u
COc1ccc(-c2cc(C(F)(F)F)nc(N3CCN(C)CC3)n2)cc1OC	5.22µM*	0.0%	u	22.0%	-13.8%	u
COc1ccccc1CNC(=O)c1ccc(N2CCCC2)c(NC(=O)NCCC(C)C)c1	x	x	x	x	-7.7%	x
COc1ccc(NC(=O)C2CCN(S(=O)(=O)c3ccc4[nH]c(=O)ccc4c3)CC2)c(OC)c1	x	x	x	x	3.4%	x
CC1CCCCN1C(=O)Cn1cc(C=C2C(=O)N(C)C(=O)N(C)C2=O)c2ccccc21 (configuration not stated)	-12.9%	0.8%	22.6%	-13.3%	-7.3%	-6.3%
